The values that follow come from PubChem BioAssay (NCATS).

SMILES strings stand for the structures. Inconclusive results are not listed. The source holds several records for some structures; these can differ, active in one and inactive in another. Unmarked numbers belong to inactive results. Calls of active or inactive are those of the source. Unless noted, the call rests on the fitted dose curve; in most records, active means well fitted curve in the direction sought with a large enough effect; inconclusive means small, poorly fitted or top-dose-only effect, or another doubt; inactive means no such curve, though single readings can be large; an effect the other way counts as inactive or inconclusive.

The target in test [1] is Atrial natriuretic peptide receptor 1 (Homo sapiens) (UniProt P16066). The experiment in a line: Natriuretic polypeptide receptor (hNpr1) antagonism - Pilot CMLD screen (AID 1347052; calls by dose curve;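 further: HEK293 cells with hNpr1 stimulated by hNppA peptide at 0.1 nM; cGMP level read as GloSensor luciferase luminescence after agonist stimulation; series mostly up to about 9.2 µM; on the % scale 0 is the no-effect control and ±100 the full control effect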).
A short description of test [2]: qHTS for Inhibitors of Plasmodium falciparum (DD2) proliferation (AID 504314). Further: potency means the concentration at half of the fitted maximal effect.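 On activity, negative = inhibition: parasite DNA measured by SYBR Green fluorescence after red cell lysis; plate controls were DMSO vehicle for no effect and artemisinin wells for full effect.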 The essentials: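 Infected RBCs, 0.3% parasitemia, 2.5% Hct; compound 72 h, 37C/5% CO2; lyse + SYBR Green I, RT overnight, dark; read ex485/em535; normalize to DMSO and artemisinin 0.29 uM.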
Test [3] can be described thus: qHTS for Inhibitors of Plasmodium falciparum (GB4) proliferation (AID 504315). Further: nearly all actives have a fitted effect of over 50% in size. Further: potency means the concentration at half of the fitted maximal effect.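 On activity change, negative = inhibition: 0% = DMSO vehicle and -100% = 0.29 µM artemisinin control.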 The essentials: (§1)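 Erythrocytes infected with P. falciparum line (0.3% parasitemia, 2.5% hematocrit final) incubated with compounds 72 h at 37 °C, 5% CO2; SYBR Green lysis buffer added, fluorescence read next day. Normalized to 0.29 uM artemisinin and DMSO.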
For orientation: Quantitative high-throughput screening tests each substance at several concentrations.

Test [4] can be described thus: qHTS for Inhibitors of Plasmodium falciparum (7G8) proliferation (AID 504316). Further: nearly all actives have a fitted effect of over 65% in size. Further: potency means the concentration at half of the fitted maximal effect.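 On activity change, negative = inhibition: series mostly up to about 6.7 µM; 0% = DMSO vehicle and -100% = 0.29 µM artemisinin full kill.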 Put shortly:
as §1

Test [5] can be described thus: qHTS for Inhibitors of Plasmodium falciparum (HB3) proliferation (AID 504318). Further: nearly all actives have a fitted effect of over 60% in size. Further: potency means the concentration at half of the fitted maximal effect.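 On activity change, negative = inhibition: 0% = DMSO vehicle and -100% = artemisinin control.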 Put shortly: as §1
Test [6] can be described thus: qHTS for Inhibitors of Plasmodium falciparum (CP250) proliferation (AID 504320).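 Further: plate controls were DMSO vehicle for no effect and 0.29 µM artemisinin control for full effect.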 The essentials: as §1
Test [7] concerns the target Rap guanine nucleotide exchange factor 3 (Homo sapiens) (UniProt O95398). The test can be described thus: Confirmatory qHTS for agonist of cAMP-regulated guanine nucleotide exchange factor 3 (EPAC1) (AID 1645881).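 Further: EPAC1 catalysed release of BODIPY-GDP from Rap1B seen as fluorescence loss; 100% = effect of cAMP agonist control; nearly all actives have a fitted effect of over 75% in size.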
For test [8], the target named is Rap guanine nucleotide exchange factor 4 (Homo sapiens) (UniProt Q8WZA2). The test can be described thus: Confirmatory qHTS for agonist of cAMP-regulated guanine nucleotide exchange factor 4 (EPAC2) (AID 1645884).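 Further: nucleotide exchange releases bodipy-GDP from Rap1 and this lowers its fluorescence; on the % scale 0 is the no-effect control and ±100 the full control effect; nearly all actives have a fitted effect of over 65% in size.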
For test [9] the target is unchanged. The experiment in a line: Confirmatory qHTS for antagonist of cAMP-regulated guanine nucleotide exchange factor 4 (EPAC2) (AID 1645885). Further: on the % scale 0 is the no-effect control and ±100 the full control effect; nearly all actives have a fitted effect of over 25% in size.
Test [10] deals with Rap guanine nucleotide exchange factor 3 (Homo sapiens) (UniProt O95398). The test can be described thus: Counterscreen qHTS for antagonist of cAMP-regulated guanine nucleotide exchange factor 3 (EPAC1) (AID 1645888).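 Further: fluorescence loss as bound BODIPY-GDP is released from Rap1B; % of control where 0% means no effect.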 Put shortly:
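Rap1B-BODIPY-GDP 250 nM + GDP 50 uM; cpds 7-pt, final 9.74 nM–152 uM (activator mode) or from 7.32 nM upwards (inhibitor mode); RT; FI 480/540 nm at 5 and 30 min, then ± cAMP, reread.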

Atrial natriuretic peptide receptor 1 (Homo sapiens), sequence (P16066 whole entry, looked up): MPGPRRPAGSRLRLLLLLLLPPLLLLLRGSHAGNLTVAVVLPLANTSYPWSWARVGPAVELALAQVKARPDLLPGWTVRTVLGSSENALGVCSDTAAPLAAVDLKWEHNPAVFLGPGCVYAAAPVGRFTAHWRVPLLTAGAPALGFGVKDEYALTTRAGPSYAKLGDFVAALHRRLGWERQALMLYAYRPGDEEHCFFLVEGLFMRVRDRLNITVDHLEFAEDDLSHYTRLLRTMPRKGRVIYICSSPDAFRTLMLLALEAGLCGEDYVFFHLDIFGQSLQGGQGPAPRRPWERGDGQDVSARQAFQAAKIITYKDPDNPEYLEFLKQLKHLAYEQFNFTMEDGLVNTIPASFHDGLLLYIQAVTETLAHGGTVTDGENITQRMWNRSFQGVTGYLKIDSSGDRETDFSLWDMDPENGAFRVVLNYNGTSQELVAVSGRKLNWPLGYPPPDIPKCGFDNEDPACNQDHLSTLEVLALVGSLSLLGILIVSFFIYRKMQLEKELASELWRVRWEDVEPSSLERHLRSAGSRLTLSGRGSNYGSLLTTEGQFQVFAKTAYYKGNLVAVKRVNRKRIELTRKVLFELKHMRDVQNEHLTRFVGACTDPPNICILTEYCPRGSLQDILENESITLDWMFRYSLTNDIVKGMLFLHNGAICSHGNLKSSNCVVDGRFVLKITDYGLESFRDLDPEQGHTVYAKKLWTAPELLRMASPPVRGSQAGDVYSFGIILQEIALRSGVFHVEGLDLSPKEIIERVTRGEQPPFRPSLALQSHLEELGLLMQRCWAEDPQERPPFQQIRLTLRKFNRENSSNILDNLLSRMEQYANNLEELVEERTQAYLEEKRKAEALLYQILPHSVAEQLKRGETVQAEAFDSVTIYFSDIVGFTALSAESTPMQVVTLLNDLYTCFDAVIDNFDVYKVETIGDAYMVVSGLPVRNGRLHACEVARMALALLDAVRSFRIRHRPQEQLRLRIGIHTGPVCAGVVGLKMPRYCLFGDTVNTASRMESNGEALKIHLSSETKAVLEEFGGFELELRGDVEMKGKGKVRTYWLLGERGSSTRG
Rap guanine nucleotide exchange factor 3 (Homo sapiens), sequence (O95398 whole entry, looked up): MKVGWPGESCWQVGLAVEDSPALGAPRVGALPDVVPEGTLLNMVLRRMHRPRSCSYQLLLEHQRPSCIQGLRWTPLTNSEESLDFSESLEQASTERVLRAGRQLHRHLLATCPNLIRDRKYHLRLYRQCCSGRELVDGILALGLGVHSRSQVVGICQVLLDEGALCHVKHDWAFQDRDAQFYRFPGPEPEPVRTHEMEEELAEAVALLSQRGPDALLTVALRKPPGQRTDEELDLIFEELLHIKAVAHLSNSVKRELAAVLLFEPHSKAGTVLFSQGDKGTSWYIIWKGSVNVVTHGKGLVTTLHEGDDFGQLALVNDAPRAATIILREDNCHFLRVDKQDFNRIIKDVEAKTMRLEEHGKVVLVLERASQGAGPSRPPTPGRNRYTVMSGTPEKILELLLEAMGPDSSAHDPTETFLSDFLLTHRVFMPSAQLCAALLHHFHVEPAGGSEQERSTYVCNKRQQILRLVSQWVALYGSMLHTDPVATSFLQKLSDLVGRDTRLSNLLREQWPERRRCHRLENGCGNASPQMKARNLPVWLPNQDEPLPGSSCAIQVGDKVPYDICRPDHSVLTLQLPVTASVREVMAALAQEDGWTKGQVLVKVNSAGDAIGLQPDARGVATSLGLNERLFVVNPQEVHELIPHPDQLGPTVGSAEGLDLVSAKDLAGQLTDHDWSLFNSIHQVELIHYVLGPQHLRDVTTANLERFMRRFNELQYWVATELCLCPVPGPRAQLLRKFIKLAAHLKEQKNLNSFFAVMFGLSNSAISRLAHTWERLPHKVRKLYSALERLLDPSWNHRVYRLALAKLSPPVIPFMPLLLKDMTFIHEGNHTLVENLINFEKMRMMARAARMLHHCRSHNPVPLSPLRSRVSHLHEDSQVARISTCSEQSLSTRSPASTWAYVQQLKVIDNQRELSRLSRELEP
Rap guanine nucleotide exchange factor 4 (Homo sapiens), sequence (Q8WZA2 whole entry, looked up): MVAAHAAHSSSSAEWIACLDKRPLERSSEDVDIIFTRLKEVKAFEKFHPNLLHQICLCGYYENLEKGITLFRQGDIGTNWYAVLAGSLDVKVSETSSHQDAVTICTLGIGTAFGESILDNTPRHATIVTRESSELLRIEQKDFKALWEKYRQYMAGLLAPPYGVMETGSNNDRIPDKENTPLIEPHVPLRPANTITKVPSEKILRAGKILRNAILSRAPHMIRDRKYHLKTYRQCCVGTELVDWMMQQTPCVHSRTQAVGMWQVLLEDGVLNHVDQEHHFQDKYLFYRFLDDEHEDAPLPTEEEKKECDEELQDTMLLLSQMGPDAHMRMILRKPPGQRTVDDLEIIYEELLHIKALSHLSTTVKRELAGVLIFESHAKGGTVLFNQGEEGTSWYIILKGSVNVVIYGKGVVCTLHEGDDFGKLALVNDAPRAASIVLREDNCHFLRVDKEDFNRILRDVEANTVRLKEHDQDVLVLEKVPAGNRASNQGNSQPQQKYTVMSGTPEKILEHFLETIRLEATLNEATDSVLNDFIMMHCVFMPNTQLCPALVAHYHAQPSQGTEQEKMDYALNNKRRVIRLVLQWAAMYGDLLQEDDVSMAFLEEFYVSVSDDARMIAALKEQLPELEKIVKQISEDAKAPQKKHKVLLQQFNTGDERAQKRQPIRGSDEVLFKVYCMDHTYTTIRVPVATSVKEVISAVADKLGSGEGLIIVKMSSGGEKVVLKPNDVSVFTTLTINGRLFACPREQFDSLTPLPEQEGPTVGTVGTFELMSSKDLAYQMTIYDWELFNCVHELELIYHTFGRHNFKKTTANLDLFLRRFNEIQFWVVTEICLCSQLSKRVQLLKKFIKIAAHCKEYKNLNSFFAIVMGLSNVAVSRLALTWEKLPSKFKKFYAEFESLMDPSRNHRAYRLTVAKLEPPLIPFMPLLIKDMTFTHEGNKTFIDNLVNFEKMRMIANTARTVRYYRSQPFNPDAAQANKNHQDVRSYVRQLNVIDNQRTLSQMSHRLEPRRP

As to `C[C@@H]1CC2=CCCC2[C@]2(O1)C(=O)N(Cc1ccc(F)cc1)c1cccc(Br)c12` (some centres undefined), the Potency result in test [1] was “inactive”.

For the molecule `Cc1cccc(C)c1Nc1oc(-c2ccccc2)nc1C(C)(C)C`, the Potency result in test [2], in test [3], in test [4] and in test [1] was “inactive” in each case.

For the molecule `COc1ccc(C(=O)[C@]2(C)C=C(c3ccc(OC)cc3)[C@H](C)C2)cc1`, the Potency entry in test [2], in test [3] and in test [1] was “inactive” throughout.

With `COC(=O)C1=C(C(=O)OC)[C@@H]2N(C)c3ccccc3[C@@]23C[C@@H](CO)N(C(=O)NC2CCCCC2)C3=N1`, the Potency result in [2] and in test [1] was “inactive” each time.

As for `Cc1ccccc1Nc1oc(-c2ccccc2)nc1-c1ccccc1F`, the Potency result in test [1] was “inactive”.

In the case of `COC(=O)CCCC1=CC2=CC(=O)C(C)(OC(=O)c3cccs3)C(=O)C2=CN1c1ccc(OC)cc1` (centres undefined), the activity, negative = inhibition in test [2] was 1.04% [at 1.12 µM]. The Potency result in [3] and in test [1] was “inactive” in each case.

With `C=CCOC(=O)C(C(C)=O)[C@@H](NC(=O)OC)c1ccc2ccccc2c1` (some centres undefined), the Potency result in [2], in test [3], in test [4] and in test [1] was “inactive” throughout.

For the molecule `COC(=O)[C@H]1C[C@@]2(CC=C(C)C)C(=O)[C@@](CC=C(C)C)(C(=O)C(C(=O)c3ccccc3)=C2OC)C1(C)C`, the Potency result in test [2], in [3], in test [4] and in test [1] was “inactive” each time.

As for `CCN(CC)CCCN=C1NC(c2cccc(F)c2)C(C(=O)OC)=C(C)N1Cc1ccccc1` (centres undefined), the Potency entry in test [2], in [3] and in [1] was “inactive” in each case.

With `CC(=O)OC[C@H]1O[C@H](CCON=C(C)CCN2CCCc3nc(C)c(C)cc32)C=C[C@H]1OC(C)=O`, the Potency entry in test [2], in test [3] and in test [1] was “inactive” throughout.

Consider `COc1ccc(-c2nc(-c3ccccc3)c(NCc3ccccc3)o2)cc1`, for which the Potency entry in [1] is “inactive”.

Turning to `COCOc1cc(OC)ccc1C(=O)C=Cc1ccc([N+](=O)[O-])cc1`, the figures for the Potency in [2] and in test [3] were 1500 nM (active) and 1690 nM (active), respectively. Also, in [1], the Potency result is “inactive”.

As for `C[C@H]1CC[C@H]2C(=O)N(Cc3ccc(Cl)cc3)C[C@H](O)CN2[C@H]1c1ccc(Br)cc1`, the Potency result in test [1] is “inactive”.

With `COCOc1cc(OC)ccc1C(=O)C=Cc1ccc2c(c1)OCO2`, the Potency entry in test [1] was “inactive”.

For the molecule `C[C@@H]1CC[C@H]2C(=O)O[C@@H](COc3ccc(C(C)(C)C)cc3)CN2[C@H]1c1ccc(Br)cc1`, the Potency entry in test [2], in test [3] and in [1] was “inactive” each time.

As for `COC(=O)N1C(c2ccccc2)=Cc2ccccc2C1CC(C)=O` (centres undefined), the Potency entry in test [2], in test [3] and in test [1] was “inactive” throughout.

Take `COC(=O)C1=C(C)N(Cc2ccccc2)C(=NCC(C)C)NC1c1cccc(C(F)(F)F)c1` (centres undefined): the Potency result in test [1] was “inactive”.

On to `C[C@H]1CCCC(=O)N[C@@H](c2ccccc2)[C@@H](C)CCCC(=O)N[C@@H]1c1ccccc1`, for which the Potency entry in test [2], in test [3], in [4] and in test [1] was “inactive” in each case.

On to `CCCCC1=CC2=CC(=O)C(C)(OC(=O)CCc3ccccc3)C(=O)C2=CO1` (centres undefined), for which the Potency result in [2], in [4], in [5], in [6] and in test [1] was “inactive” each time. Besides, the call in [7] was inactive. For the same molecule, in [8], the activation is 0% [at 17.1 µM]. The figures for the activity change, negative = inhibition in test [9] and in test [10] were 20.8% [at 12.7 µM] and 1.91% [at 30.8 µM], respectively.

`CC1=CC[C@@H](COc2ccccc2)O[C@@]2(C1)C(=O)N(Cc1ccccc1C(F)(F)F)c1ccccc12`: the Potency entry in [2] and in test [1] was “inactive” throughout.

In the case of `COC(=O)c1cc(C(=O)OC)n2c(C)cc3ccccc3c12`, the Potency entry in test [2], in test [3], in [4] and in [1] was “inactive” each time.

For the molecule `CCCCc1cc2c(cn1)=C(OC(=O)c1cccs1)C(C)(OC(=O)CC)C(=O)C=2` (centres undefined), the Potency in test [2] is 1890 nM (active); in test [3], 1690 nM (active); in test [4] it was 1690 nM (active); in test [5] it was 1900 nM (active). The activity, negative = inhibition in test [2] was 1.64% [at 1.12 µM]. For the same molecule, the Potency result in [6] and in test [1] was “inactive” each time.

Take `CCCCC1=CC2=C(c3ccco3)C(=O)C(C)(OC(=O)c3ccc(OC)cc3)C(=O)C2=CN1C1CCCCC1` (centres undefined): the Potency entry in test [2], in test [3], in [4] and in test [1] was “inactive” each time.

`CCN1C(=O)[C@@H]2[C@H]3[C@H](O)[C@H](O)CC(=NOC[C@H]4O[C@H](c5ccccc5)C=C[C@H]4Oc4ccc(OC)cc4)[C@@H]3CC[C@H]2C1=O`: the Potency entry in [2], in test [3] and in test [1] was “inactive” in each case.
